Test results taken from the supplement of paper PMC11624193, “Coupling cellular drug-target engagement to downstream pharmacology with CeTEAM” (Nature Communications, 2024).
Structures can show the parent of a compound that is named as a salt.

What follows are compounds tested against PARP1 L713F-nLuc biosensor (HCT116) (UniProt P09874) (assay: PARP1 L713F-nLuc/akaLuc ratio relative to DMSO control (biosensor stabilization) (fold change); higher = more PARP1 biosensor stabilization (target engagement / stabilizer), active = hit call of the paper). Details: stock concentration (mM; final µM = stock mM x 1): 10; 24 h;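 active = log2 fold change beyond 2 SD from the library mean after excluding viability outliers; inactive = within 2 SD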.
Sequence of PARP1 L713F-nLuc biosensor (HCT116) (P09874 whole entry L713F, looked up): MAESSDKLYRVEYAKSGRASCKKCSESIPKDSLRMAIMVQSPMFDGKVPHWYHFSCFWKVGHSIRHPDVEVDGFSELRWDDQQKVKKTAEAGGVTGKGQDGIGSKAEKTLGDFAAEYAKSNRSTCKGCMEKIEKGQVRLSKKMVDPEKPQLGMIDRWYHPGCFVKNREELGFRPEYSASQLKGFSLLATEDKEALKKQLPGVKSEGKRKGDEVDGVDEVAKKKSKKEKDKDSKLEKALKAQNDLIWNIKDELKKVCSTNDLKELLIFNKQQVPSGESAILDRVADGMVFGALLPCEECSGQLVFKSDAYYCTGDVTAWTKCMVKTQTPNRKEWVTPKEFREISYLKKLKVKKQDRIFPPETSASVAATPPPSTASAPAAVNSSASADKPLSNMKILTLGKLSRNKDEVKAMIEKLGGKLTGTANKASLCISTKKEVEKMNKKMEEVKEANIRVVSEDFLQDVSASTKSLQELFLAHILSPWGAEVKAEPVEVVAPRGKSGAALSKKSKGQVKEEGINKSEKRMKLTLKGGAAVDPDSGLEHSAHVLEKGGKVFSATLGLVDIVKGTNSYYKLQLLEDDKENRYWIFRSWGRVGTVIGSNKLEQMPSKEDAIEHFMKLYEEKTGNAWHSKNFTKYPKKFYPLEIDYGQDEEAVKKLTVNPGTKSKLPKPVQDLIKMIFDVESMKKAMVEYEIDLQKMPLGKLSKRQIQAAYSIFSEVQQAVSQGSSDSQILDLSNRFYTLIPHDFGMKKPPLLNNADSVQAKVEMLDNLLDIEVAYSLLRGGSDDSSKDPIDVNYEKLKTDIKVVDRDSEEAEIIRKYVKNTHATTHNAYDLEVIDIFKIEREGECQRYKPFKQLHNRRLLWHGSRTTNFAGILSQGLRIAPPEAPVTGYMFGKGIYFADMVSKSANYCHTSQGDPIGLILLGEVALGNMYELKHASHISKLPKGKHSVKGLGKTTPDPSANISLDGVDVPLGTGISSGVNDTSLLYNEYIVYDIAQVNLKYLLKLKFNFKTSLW

SMILES | PARP1 L713F-nLuc/akaLuc ratio
Cc1cc(CN2CCN(c3c(Br)cnc4nc(-c5ccc(N6CCN(C)CC6)cc5)[nH]c34)CC2)no1 | 1.37 (inactive)
CCS(=O)(=O)N1CCN(c2ccc(Nc3ncc(C(N)=O)c(NC4CC4)n3)cc2)CC1 [Cerdulatinib (hydrochloride)] | 1.06 (inactive)
CN(C)Cc1ccc(-c2nc3cccc4c3n2CCNC4=O)cc1 | 8.09 (active)
CN1CCN(c2ccc(Nc3ncc4cc(C#N)c(=O)n(C5CCCC5)c4n3)cc2)CC1 | 0.701 (inactive)
CC1=C(/C=C/C(C)=C/C=C/C(C)=C/C(=O)O)C(C)(C)CCC1 [Tretinoin] | 0.599 (inactive)
NC[C@@](O)(c1ccc(Cl)cc1)c1ccc(-c2cn[nH]c2)cc1 | 0.809 (inactive)
O=[N+]([O-])c1cc(Nc2ccc3nonc3c2[N+](=O)[O-])ccc1Cl | 1.28 (inactive)
CC[C@H](CO)Nc1nc(NCc2ccccc2)c2ncn(C(C)C)c2n1 [Roscovitine (Seliciclib,CYC202)] | 0.975 (inactive)
CCN(CCO)CCCOc1ccc2c(Nc3cc(CC(=O)Nc4cccc(F)c4)[nH]n3)ncnc2c1 [Barasertib-HQPA] | 0.878 (inactive)
O=C(Nc1cc(Cl)cc(Cl)c1)Nc1cc(Cl)cc(Cl)c1 | 1.29 (inactive)
COc1cc2cc(Oc3ccc4ccc(=O)oc4c3)c(=O)oc2cc1O [Daphnoretin] | 0.72 (inactive)
Cc1cc(Nc2cc3ncccc3c(N[C@@H]3C[C@H]4CC[C@@H](C3)N4CCC#N)n2)n[nH]1 [Izencitinib] | 0.804 (inactive)
Cc1[nH]n(-c2ccccc2)c(=O)c1N=Nc1ccc(N2CCOCC2)cc1 | 1.04 (inactive)
N#Cc1ccc2[nH]c(O)c(-c3ccc(CN4CCOCC4)cn3)c2c1 | 0.881 (inactive)
